# Source: PubChem
# Sampled rows, rich in hits. Any-hit rate of the full collection: about 2.9%.
# ADAM10 inh = inhibits human ADAM10 | O14672 | 370,000 compounds, 0.62% hits | recombinant ADAM10, EDANS/DABCYL FRET peptide cleavage, 3 h | inhibition, % at 7 µM;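 active = inhibition above a per-campaign cutoff equal to the mean of compounds falling between control-based bounds plus 3 SD, cut at about 20% in these data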;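 note: 0% = DMSO wells while the 100% control is not disclosed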
# ADAM17 inh = inhibitors of human ADAM17. P78536. recombinant ADAM17, EDANS/DABCYL FRET peptide cleavage. inhibition, % at 6.95 µM. 370,000 compounds, 0.83% hits;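 active = inhibition above the mean of compounds lying between control limits plus 3 SD, set per campaign, cut at about 8.5% in these data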;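 note: 0% = DMSO-only wells as the low control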
# Target sequence (P78536 215-824 limits assumed): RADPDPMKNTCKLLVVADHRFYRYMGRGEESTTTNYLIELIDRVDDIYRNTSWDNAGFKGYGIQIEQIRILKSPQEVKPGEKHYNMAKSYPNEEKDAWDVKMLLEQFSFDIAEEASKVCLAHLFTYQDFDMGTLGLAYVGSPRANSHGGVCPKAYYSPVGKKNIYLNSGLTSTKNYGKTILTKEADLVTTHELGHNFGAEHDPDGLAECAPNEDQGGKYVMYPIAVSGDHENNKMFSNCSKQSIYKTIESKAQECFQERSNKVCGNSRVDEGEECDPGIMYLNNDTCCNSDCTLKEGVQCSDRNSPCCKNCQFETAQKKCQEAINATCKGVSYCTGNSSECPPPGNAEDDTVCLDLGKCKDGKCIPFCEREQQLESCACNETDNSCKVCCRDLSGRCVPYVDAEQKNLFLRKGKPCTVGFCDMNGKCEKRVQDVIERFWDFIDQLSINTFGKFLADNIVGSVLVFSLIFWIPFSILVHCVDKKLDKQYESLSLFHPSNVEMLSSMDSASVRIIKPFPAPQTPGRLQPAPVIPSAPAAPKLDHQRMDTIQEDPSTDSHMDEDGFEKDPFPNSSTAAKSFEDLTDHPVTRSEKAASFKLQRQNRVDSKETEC
# PLCb3 inh = blocks human PLC-beta3 enzyme activity; 370,000 compounds, 0.18% hits; Purified PLC-beta3, fluorogenic substrate, fluorescence; inhibition, % at 12.2 µM; in the data active = inhibition above about 11%;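 note: 0% = median of compound wells on plate and 100% = full blocker control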
# PLC-gamma1 inh = blocks human PLC-gamma1 enzyme activity. P19174. purified PLC-gamma1, fluorogenic substrate, fluorescence. inhibition, % at 12.2 µM. 370,000 compounds, 0.84% hits. AID 720700; in the data active = inhibition above about 9.5%
# KLK7 zymogen act = activators of human kallikrein-7 zymogen; purified proKLK7, EDANS-DABCYL substrate fluorescence; 100% is mature enzyme control, 0% vehicle; AID 652039; activation, % at 7 µM; P49862; 370,000 compounds, 0.9% hits;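 active = activation above the mean of all tested compounds plus 3 SD, computed per campaign excluding outliers beyond control limits, cut at about 13% in these data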
# ADAM10 confirm = confirmation of inhibitors of human ADAM10; shares compounds with ADAM10 inh; ADAM10 QFRET peptide cleavage, EDANS fluorescence; inhibition, % at 6.95 µM; 2,100 compounds, 1% hits; AID 743208;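 active = inhibition above about 20% chosen separately for each screening run, limit read from the data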;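 note: 0% = DMSO wells and 100% = marimastat wells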
# ADAM17 ctr = ADAM17 inhibition, counter-screen for ADAM10 exosite hits; shares compounds with ADAM10 inh; ADAM17 QFRET peptide cleavage, EDANS fluorescence; inhibition, % at 6.95 µM; 2,100 compounds, 0.5% hits;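 active = mean triplicate inhibition above the solvent-only control wells' mean plus 3 SD, cut at about 12% in these data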;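 note: 0% = DMSO wells and 100% = marimastat wells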
# ADAM10 ctr = counter-screen for ADAM17 exosite inhibitors: inhibitors of human ADAM10; shares compounds with ADAM17 inh; recombinant ADAM10, EDANS/DABCYL FRET peptide cleavage, 3 h; inhibition, % at 6.95 µM; 2,900 compounds, 47% hits; AID 743256;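 active = mean inhibition over the triplicate runs exceeds the activity threshold set in the earlier primary screen, cut at about 20% in these data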;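 note: 0% = DMSO wells and 100% = marimastat wells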
# ADAM17 confirm = confirmation of inhibitors of human ADAM17. shares compounds with ADAM17 inh. recombinant ADAM17, EDANS/DABCYL QFRET peptide cleavage. inhibition, % at 6.95 µM. 2,900 compounds, 65% hits. AID 743257;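 active = mean inhibition across replicates above the hit cutoff set in the primary screen, cut at about 8.5% in these data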;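 note: 0% = DMSO wells and 100% = marimastat wells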
# * marks the source's active call; other numbers are inactive results; x = no result given.
SMILES,ADAM10 inh,ADAM17 inh,PLCb3 inh,PLC-gamma1 inh,KLK7 zymogen act,ADAM10 confirm,ADAM17 ctr,ADAM10 ctr,ADAM17 confirm
Nc1ccc(C(=O)N/N=C/c2cccc(Oc3ccccc3)c2)cc1,-5,2,-94,-73,1,x,x,x,x
O=C(Cc1cccc(C(F)(F)F)c1)Nc1ccc(S(=O)(=O)N2CCCC2)cc1,16,6,-6,1,0,x,x,x,x
CCCCNS(=O)(=O)/C=C/c1ccc(F)cc1CNC(=O)OC(C)(C)C,2,1,1,2,0,x,x,x,x
Cc1ccc2c(c1)NC(=O)[C@@]1(C)[C@@H](c3ccccc3)[C@H]3COc4ccccc4[C@@H]3N1C2=O,27*,4,-1,-2,0,10,3,x,x
COc1ccc2nc(NC(=O)C3CCN(S(=O)(=O)c4cccs4)CC3)sc2c1,7,4,0,1,1,x,x,x,x
CC(C)OC(=O)c1ccc(NC(=O)C2C3CC4OC(=O)C2C4C3)cc1 (stereo not given),0,-4,1,-4,0,x,x,x,x
O=C(CN1CCc2onc(-c3cccc(-n4cc(CO)nn4)c3)c2C1=O)N1CCOCC1,-3,1,0,-1,0,x,x,x,x
CCc1ccc(N2CC(C(=O)Nc3ccc(C)c(S(=O)(=O)N4CCOCC4)c3)CC2=O)cc1 (stereo not given),7,9.8*,0,5,0,x,x,2,3
Cc1ccc(NC(=O)Cc2ccc(Cl)c(Cl)c2)cc1S(=O)(=O)N(C)C,28*,15*,0,3,1,3,1,17,9.6*
CCN(C[C@H]1[C@@H](c2ccc(C3=CCCC3)cc2)[C@H](CO)N1c1nc(C)c(C)s1)S(=O)(=O)c1ccccc1[N+](=O)[O-],-2,-2,-4,2,1,x,x,x,x
O=S1(=O)c2c(cccc2N2CC[C@@H](O)C2)O[C@H]2CCN1C2,-2,-4,2,-1,1,x,x,x,x
COc1ccc(C(=O)NCCCNC(=O)c2cnccn2)cc1,-2,-3,-4,-1,0,x,x,x,x
O=C(CN1CCN(C(=O)c2ccccc2)CC1)Nc1ccccc1,0,1,2,4,1,x,x,x,x
COc1ccc(CNc2nc(-c3ccccc3)nc3ccccc23)cc1OC,22*,13*,-10,-2,0,7,3,24*,17*
O=C1NC[C@H](c2ccccc2)OC(=O)[C@H](Cc2ccc(F)cc2)CC/C=C/C[C@H]1CC(=O)N(CCO)Cc1ccccc1,24*,17*,6,6,0,3,1,22*,11*
CC(C)(C)c1nn(-c2ccccc2)c2[nH]c(=O)c(C=O)cc12,78*,-2,-94,-65,0,5,2,x,x
CCCCOCCCNC(=O)C[C@@H]1C[C@@]2(C(=O)OC)CC(C)(C)CC=C2N(Cc2cccc3ccccc23)C1=O,22*,13*,0,6,0,8,2,27*,16*
COC(=O)c1cnc(Nc2nc(C(N)COCc3ccccc3)cs2)nc1C(F)(F)F (stereo not given),22*,5,2,6,0,3,1,x,x
Cc1ccc(Nc2nnc(SCC(=O)c3ccc(Br)s3)s2)c(C)c1,24*,8.7*,2,1,0,5,2,13,9.9*
CN1CCN(c2ccc([N+](=O)[O-])c(-n3nc(-c4ccccc4)c4ccccc4c3=O)c2)CC1,20*,13*,9,9.6*,0,1,0,15,9.7*
COC(=O)C1CN(Cc2cn(Cc3ccc(F)cc3)nn2)CCS(=O)(=O)N1Cc1ccc(F)cc1 (stereo not given),11,5,6,9,0,x,x,x,x
Cc1ccc(N=C(NO)c2nonc2N)c(C)c1,-2,5,1,0,0,x,x,x,x
COc1ccccc1C(=O)Nc1ccnn1C1CCN(Cc2ncc[nH]2)CC1,-13,-6,-161,-3,0,x,x,x,x
Cc1[nH]c2ccccc2c1C(=O)COC(=O)c1c(-c2c(F)cccc2Cl)noc1C,26*,13*,-4,-1,0,5,2,32*,17*
CC(C)(C)c1ccc(OCCC(=O)Nc2cccc(S(=O)(=O)N3CCCC3)c2)cc1,22*,8.9*,0,5,0,10,3,37*,23*
SMILES,ADAM10 inh,ADAM17 inh,PLCb3 inh,PLC-gamma1 inh,KLK7 zymogen act,ADAM10 confirm,ADAM17 ctr,ADAM10 ctr,ADAM17 confirm
O=C(Nc1cc(Oc2ccccc2)cc([N+](=O)[O-])c1)C12CC3CC(C1)CC(n1cnc(Cl)n1)(C3)C2,22*,9.7*,9,6,0,8,3,28*,11*
CN1CCN(C(=O)CSc2nc(-c3ccco3)cc(C(F)(F)F)n2)CC1,-1,1,-2,-4,0,x,x,x,x
COc1ccc(-c2cn[nH]c2-c2ccc(OCc3ccccc3)cc2O)cc1OC,33*,9.7*,-10,1,0,11,3,34*,16*
CCOC(=O)c1sc(NC(=O)CN2C(=O)NC3(CC(C)CC(C)(C)C3)C2=O)cc1C (stereo not given),24*,13*,-1,4,0,1,1,18,14*
CC1CCN(c2ccc(C(=O)NCc3ccco3)cc2[N+](=O)[O-])CC1,23*,9.0*,3,4,1,1,1,8,7
COCCOC(=O)c1c(C)n(C)c2ccc(OC(=O)c3c(OC)cccc3OC)cc12,21*,10*,-5,2,0,6,1,13,9.1*
Cc1cc(-c2n[nH]c(=S)n2/N=C/c2ccccc2[N+](=O)[O-])n[nH]1,21*,11*,10,7,0,-1,0,0,4
